# Measurements: the supplement of paper PMC6555819
# Columns and labels:
# Assay in all cases: PBM binding z-score (relative to random genomic background probes); higher = stronger binding; sequences stand for … in GC…GCGATTGACAGCGTAGAATGAAGG
# [1] = system: FXR:RXRa (NR concentration 270 nM, RXRa partner concentration 90 nM)
# Method in brief: (§1)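 Each nuclear receptor dimer, without ligand, was incubated for 1 h on custom Agilent 4×180K protein-binding microarrays. Binding was detected with antibodies against each partner (one per run), and scanned fluorescence was regression-normalized. The binding z-scores are referenced to random human genomic background probes.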
# [2] = system: LXRa:RXRa (NR concentration 270 nM, RXRa partner concentration 90 nM)
# Method in brief: as §1
# [3] = system: LXRa homodimer (NR concentration 270 nM)
# Method in brief: as §1
# [4] = system: LXRb:RXRa (NR concentration 270 nM, RXRa partner concentration 90 nM)
# Method in brief: as §1
# [5] = system: LXRb homodimer (NR concentration 270 nM)
# Method in brief: as §1
# [6] = system: PPARa:RXRa (NR concentration 270 nM, RXRa partner concentration 90 nM)
# Method in brief: as §1
# [7] = system: PPARg:RXRa (NR concentration 180 nM, RXRa partner concentration 90 nM)
# Method in brief: as §1
# [8] = system: PPARg:RXRa 270nM:90nM, anti-RXR (NR concentration 270 nM, RXRa partner concentration 90 nM)
# Method in brief: as §1
# [9] = system: PPARg:RXRa 30nM:10nM, anti-RXR (NR concentration 30 nM, RXRa partner concentration 10 nM)
# Method in brief: as §1
# [10] = system: PPARg:RXRa 90nM:30nM, anti-RXR (NR concentration 90 nM, RXRa partner concentration 30 nM)
# Method in brief: as §1
# [11] = system: PPARg:RXRa DBDmut IVT, anti-RXR (DBD mutation: RXRa K156A/R161A, NR concentration 270 nM, RXRa partner concentration 90 nM)
# Method in brief: as §1
# [12] = system: PPARg:RXRa IVT, anti-PPARg (NR concentration 270 nM, RXRa partner concentration 90 nM)
# Method in brief: as §1
# [13] = system: PPARg DBDmut:RXRa IVT, anti-PPARg (DBD mutation: PPARg1 K132A/R137A, NR concentration 270 nM, RXRa partner concentration 90 nM)
# Method in brief: as §1
# [14] = system: PPARg DBDmut IVT, anti-PPARg (DBD mutation: PPARg1 K132A/R137A, NR concentration 270 nM)
# Method in brief: as §1
# [15] = system: PPARg homodimer (NR concentration 180 nM)
# Method in brief: as §1
# [16] = system: PXR:RXRa (NR concentration 270 nM, RXRa partner concentration 90 nM)
# Method in brief: as §1
# [17] = system: PXR homodimer (NR concentration 270 nM)
# Method in brief: as §1
# [18] = system: RARa:RXR (NR concentration 270 nM, RXRa partner concentration 90 nM)
# Method in brief: as §1
# [19] = system: RARa homodimer (NR concentration 270 nM)
# Method in brief: as §1
# [20] = system: RARb:RXRa (NR concentration 270 nM, RXRa partner concentration 90 nM)
# Method in brief: as §1
Sequence,PBM binding z-score [1],PBM binding z-score [2],PBM binding z-score [3],PBM binding z-score [4],PBM binding z-score [5],PBM binding z-score [6],PBM binding z-score [7],PBM binding z-score [8],PBM binding z-score [9],PBM binding z-score [10],PBM binding z-score [11],PBM binding z-score [12],PBM binding z-score [13],PBM binding z-score [14],PBM binding z-score [15],PBM binding z-score [16],PBM binding z-score [17],PBM binding z-score [18],PBM binding z-score [19],PBM binding z-score [20]
ATCGAAAGTTCGAAGGTGAGTATACCCACCCGAA,0.822,1.16,0.11,0.739,-0.0356,1.9,1.07,1.17,0.177,0.844,0.0334,0.537,0.525,0.231,0.595,1.16,-0.00599,1.67,-0.2,2.07
ATCTCTAGGTAAAGATAGTTCAGTAAATGCAAAT,0.492,4.09,0.589,1.27,0.936,0.78,0.749,0.691,0.403,0.563,1.89,1.77,1.18,0.812,0.801,1.14,0.936,0.952,1.67,0.706
CAAACTAGGTCACGGAAGGTCAAAGTCGAATGAC,7.44,7.64,6.7,6.73,1.71,6.26,10.3,8.41,7.26,8.7,8.57,8.97,6.9,4.23,7.08,6.99,2.28,6.84,3.11,5.29
CCTACTGGGCCGCGAAAGGTCATTGATTCAGTGA,3.37,4.49,3.63,3.85,0.0149,4.35,1.94,3.69,0.701,2.76,2.81,3.04,-1.14,-0.345,3.03,5.13,1.47,5.27,0.0232,3.81
CCGAGTAGGTTATGGGGCATTCGGGCAACGGTGA,0.24,0.637,0.00114,0.528,-0.313,2.4,3.36,4.85,2.16,4.57,2.83,3.88,-0.19,-0.259,0.492,0.00674,-0.383,0.377,-0.149,1.1
GATACAGGGTCAGGTAGAGGCCAGAGTATGGAAA,4.61,2.74,-0.128,2.58,-0.154,4.6,3.75,3.23,0.959,2.07,0.739,2.45,0.9,0.631,2.28,2.96,0.741,3.47,1.29,4
CAAACTACGTCAAAGGTCAAAGTCGAGCCAACCA,5.96,6.21,4.83,5.68,2.75,6.18,8.64,7.97,6.79,8.59,0.954,3.98,7.78,3.09,4.03,5.6,1.77,6.64,2.88,4.73
